Screen size: about 39,000 compounds; about 220 (0.56%) showed activity. The list comes from a sample in which actives are over-represented; it also holds similar structures and randomly drawn compounds. A number with no mark means an inactive call.
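Also: Wild-type cells incubated without shaking, value is the mean of two biological replicates.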

The assay has as its system Escherichia coli K-12 BW25113. The assay is described as follows: relative growth (OD600 normalised to plate interquartile mean) (fraction); higher = less growth inhibition, active = 0.2 or less. The note with it: 50 µM; LB; incubation time: overnight (16-24 h).
Regarding `CC1=C(C(=O)O)N2C(=O)[C@@H](NC(=O)[C@H](N)c3ccc(O)cc3)[C@H]2SC1`, the relative growth was 1.06.

Regarding `C[C@H]1CN([C@@H](C)CO)C(=O)Cc2cc(NC(=O)CCN3CCOCC3)ccc2O[C@@H]1CN(C)S(=O)(=O)c1cn(C)cn1`, the relative growth was 1.03.

With `NCC1CCN(Cc2ccccc2)CC1`, the relative growth is 1.02.

On to `CC1C(NC(=O)C(=NOC(C)(C)C(=O)O)c2csc(N)n2)C(=O)N1S(=O)(=O)O` (configuration not stated), for which the relative growth is 0.0499 (active).

`C[C@@H]1CN([C@H](C)CO)C(=O)c2cc(NS(=O)(=O)c3ccc(F)cc3)ccc2O[C@@H](C)CCCCO[C@@H]1CN(C)C(=O)C1CCCCC1`: the relative growth was 0.993.

For `CCC(=O)Nc1ccc2ccccc2c1`, the relative growth is 0.842.

With `CN1CCN(c2cc3c(cc2F)c(=O)c(C(=O)O)cn3-c2ccc(F)cc2)CC1.Cl`, the relative growth is 0.0477 (active).

`Cl.Nc1c2c(nc3ccccc13)CCCC2`: the relative growth was 0.911.

`CC(O)C1C(=O)N2C(C(=O)O)=C(SC3CNC(C(=O)N(C)C)C3)C(C)C12` (configuration not stated): the relative growth was 0.0517 (active).

For `NCc1ccccc1-n1cccn1`, the relative growth is 1.

Regarding `CC(=O)On1cc(F)c(=O)[nH]c1=O`, the relative growth was 0.0691 (active).

Take `CC1(C)SC2C(NC(=O)Cc3ccccc3)C(=O)N2C1C(=O)[O-].[K+]` (configuration not stated): the relative growth was 0.576.

Regarding `CCCc1nc2c(=O)n(C)c(=O)[nH]c2n1C`, the relative growth was 0.999.

Turning to `C[C@@H]1CCCCO[C@H](CN(C)S(=O)(=O)c2cn(C)cn2)[C@H](C)CN([C@H](C)CO)C(=O)c2cc(NS(C)(=O)=O)ccc2O1`, the relative growth is 1.02.

In the case of `CON=C(C(=O)NC1C(=O)N2C(C(=O)[O-])=C(COC(C)=O)CSC12)c1csc(N)n1.[Na+]` (configuration not stated), the relative growth was 0.0428 (active).

Consider `O=C(CCCCCC(=O)N/N=C/[C@H](O)[C@@H](O)[C@H](O[C@@H]1O[C@H](CO)[C@H](O)[C@H](O)[C@H]1O)[C@H](O)CO)NO`, for which the relative growth is 1.01.

For `C[C@H](CO)N1C[C@H](C)[C@@H](CN(C)C)Oc2ccc(NS(C)(=O)=O)cc2CC1=O`, the relative growth was 0.983.

As to `C[N+]1(C)C2CCC1CC(OC(=O)C(O)c1ccccc1)C2.[Br-]` (configuration not stated), the relative growth was 0.924.

Turning to `Cc1noc(C)c1NC(=O)N(C)C[C@H]1Oc2ccc(NS(=O)(=O)c3c(C)noc3C)cc2CC(=O)N([C@@H](C)CO)C[C@@H]1C`, the relative growth is 0.985.

On to `CC(C)[C@@H](CC[C@@H](C)[C@H]1CC[C@H]2[C@@H]3[C@H](O)C[C@H]4C[C@@H](NCCCNCCCCNCCCN)CC[C@]4(C)[C@H]3CC[C@]12C)OS(=O)(=O)O`, for which the relative growth is 0.152 (active).

On to `NC[C@H]1OB(O)c2c(OCCCO)cccc21`, for which the relative growth was 0.04 (active).

With `CN(C)CC(=O)N[C@@H]1C=C[C@H](CC(=O)O)O[C@H]1CO`, the relative growth is 0.997.

For `C[C@@H]1CN([C@@H](C)CO)C(=O)CCCn2nncc2CO[C@@H]1CN(C)S(=O)(=O)c1ccc(Oc2ccccc2)cc1`, the relative growth is 1.02.

As for `CS(=O)(=O)N(CCC#N)Cc1ccco1`, the relative growth was 1.

Take `Cc1[nH]c(=O)c(C(=O)O)c2c1CCC2`: the relative growth is 0.994.

With `Cc1noc(C)c1S(=O)(=O)N(C)C[C@@H]1Oc2ccc(NS(C)(=O)=O)cc2CC(=O)N([C@@H](C)CO)C[C@H]1C`, the relative growth is 1.01.

Take `CN(C)c1cc(NC(=O)CNC(C)(C)C)c(O)c2c1C[C@H]1C[C@H]3[C@H](N(C)C)C(=O)C(C(N)=O)=C(O)[C@@]3(O)C(=O)[C@H]1C2=O`: the relative growth is 1.

In the case of `O=C(C[C@@H]1C=C[C@H](NC(=O)c2cnccn2)[C@H](CO)O1)NCc1ccccc1F`, the relative growth is 1.03.

Regarding `C[C@H](CO)N1C[C@H](C)[C@H](CN(C)C(=O)Nc2ccc(N3CCN(C)CC3)cc2)OCc2cnnn2CCCC1=O`, the relative growth is 0.983.

As for `C[C@@H]1CCCCO[C@H](CN(C)C(=O)c2ccccc2)[C@@H](C)CN([C@@H](C)CO)C(=O)c2cc(NS(=O)(=O)c3ccccc3)ccc2O1`, the relative growth is 0.956.

With `NC[C@@H]1O[C@H](O[C@H]2[C@@H](O)[C@H](O[C@@H]3[C@@H](O)[C@H](N)C[C@H](N)[C@H]3O[C@@H]3O[C@H](CO)[C@@H](O)C[C@H]3N)O[C@@H]2CO)[C@H](N)[C@@H](O)[C@@H]1O[C@H]1O[C@H](CO)[C@@H](O)[C@H](O)[C@@H]1O`, the relative growth was 1.01.

Regarding `CC(=CC(=O)OCCCCCCCCC(=O)O)CC1OCC(CC2OC2C(C)C(C)O)C(O)C1O` (configuration not stated), the relative growth is 0.526.

`COc1ccc(S(=O)(=O)Nc2cccc3c2O[C@H](CN(C)S(=O)(=O)c2cn(C)cn2)[C@@H](C)CN([C@H](C)CO)C3=O)cc1`: the relative growth is 1.01.

In the case of `Cl.NC1CCN(c2c(F)cc3c(=O)c(C(=O)O)cn(C4CC4)c3c2Cl)C1` (configuration not stated), the relative growth is 0.0438 (active).

As to `CN1CCN(C(=O)C[C@@H]2CC[C@@H]3[C@H](COC[C@H](O)CN3C(=O)Nc3ccc4c(c3)OCO4)O2)CC1`, the relative growth was 0.974.

For `CN(C)C1C(O)=C(C(N)=O)C(=O)C2(O)C(O)=C3C(=O)c4c(O)cccc4C(C)(O)C3CC12.Cl` (configuration not stated), the relative growth was 0.056 (active).

For the molecule `C=CC1=C(C(=O)O)N2C(=O)[C@@H](NC(=O)/C(=N\OCC(=O)O)c3csc(N)n3)[C@H]2SC1`, the relative growth was 0.0479 (active).

With `C[C@@H]1CN([C@@H](C)CO)C(=O)c2cc(NC(=O)Nc3ccc(C(F)(F)F)cc3)ccc2O[C@H]1CN(C)C(=O)Nc1cccc2ccccc12`, the relative growth was 1.01.

In the case of `C[C@H](NC(=O)C[C@@H]1C=C[C@H](NC(=O)CN2CCOCC2)[C@H](CO)O1)c1ccccc1`, the relative growth is 1.02.

Turning to `C[C@H](CO)N1C[C@H](C)[C@@H](CN(C)Cc2ccc3c(c2)OCO3)Oc2ccc(NC(=O)c3ccncc3)cc2CC1=O`, the relative growth is 1.01.

In the case of `COc1ccc(NC(=O)Nc2ccc3c(c2)C(=O)N([C@@H](C)CO)C[C@H](C)[C@H](CN(C)C(=O)Nc2ccc4c(c2)OCO4)OCCCC[C@@H](C)O3)cc1`, the relative growth was 1.04.

Consider `CC[C@@H](C)[C@H]1O[C@@]2(CC[C@@H]1C)C[C@H]1C[C@@H](CC=C(C)[C@@H](O[C@H]3C[C@@H](OC)[C@@H](O[C@H]4C[C@@H](OC)[C@@H](O)[C@@H](C)O4)[C@@H](C)O3)[C@@H](C)C=CC=C3CO[C@H]4[C@@H](O)C(C)=C[C@@H](C(=O)O1)[C@]34O)O2.CO[C@H]1C[C@@H](O[C@@H]2[C@@H](OC)C[C@@H](O[C@@H]3C(C)=CC[C@@H]4C[C@@H](C[C@@]5(CC[C@@H](C)[C@H](C(C)C)O5)O4)OC(=O)[C@@H]4C=C(C)[C@H](O)[C@@H]5OCC(=CC=C[C@@H]3C)[C@@]45O)O[C@@H]2C)O[C@@H](C)[C@@H]1O`, for which the relative growth is 1.

Regarding `C[C@H](CO)N1C[C@H](C)[C@H](CN(C)S(=O)(=O)c2ccc(Cl)cc2)Oc2ccc(NC(=O)CCCN(C)C)cc2C1=O`, the relative growth was 0.989.

On to `COc1ccc(S(=O)(=O)N(C)C[C@@H]2OCCCC[C@@H](C)Oc3ccc(NC(=O)Nc4cccc5ccccc45)cc3C(=O)N([C@H](C)CO)C[C@@H]2C)cc1`, for which the relative growth is 1.03.

On to `C[C@@H]1CCCCO[C@@H](CN(C)S(C)(=O)=O)[C@H](C)CN([C@H](C)CO)C(=O)c2cc(NS(=O)(=O)c3ccccc3)ccc2O1`, for which the relative growth was 0.997.

As to `Cc1noc(C)c1NC(=O)Nc1ccc2c(c1)CC(=O)N([C@@H](C)CO)C[C@H](C)[C@H](CN(C)S(=O)(=O)c1ccccc1)O2`, the relative growth was 0.971.

In the case of `CO[C@@H]1CN(C)C(=O)c2cc(NC(=O)c3ccccc3)ccc2OC[C@@H](C)N(C(=O)CN(C)C)C[C@@H]1C`, the relative growth was 0.926.

In the case of `Cc1noc(C)c1NC(=O)N(C)C[C@H]1OCCCC[C@@H](C)Oc2ccc(NC(=O)C3CCCCC3)cc2C(=O)N([C@@H](C)CO)C[C@H]1C`, the relative growth is 0.976.

`OC[C@@H]1CN(CCN2CCOCC2)C[C@H](n2cnc3c(NC4CCC4)ncnc32)O1`: the relative growth is 0.936.

On to `NC[C@H]1O[C@H](O[C@H]2[C@H](O)[C@@H](O[C@H]3O[C@H](CO)[C@@H](O)[C@H](N)[C@H]3O)[C@H](N)C[C@@H]2N)[C@H](N)C[C@@H]1O`, for which the relative growth was 0.0393 (active).

For `C[C@@H]1CN([C@H](C)CO)C(=O)CCCn2nncc2CO[C@H]1CN(C)S(=O)(=O)c1ccc(-c2ccccc2)cc1`, the relative growth was 0.979.

With `CN(C)C1C(O)=C(C(N)=O)C(=O)C2(O)C(O)=C3C(=O)c4c(O)cccc4C(C)(O)C3C(O)C12.Cl` (configuration not stated), the relative growth was 0.0578 (active).

For `C[C@H](CO)N1C[C@H](C)[C@H](CN(C)S(=O)(=O)c2ccccc2F)Oc2ncc(C#Cc3ccccc3F)cc2C1=O`, the relative growth is 0.997.

In the case of `Cc1cc(=O)c(C(=O)N[C@@H](C(=O)N[C@@H]2C(=O)N3C(C(=O)O)=C(CSc4nnnn4C)CS[C@H]23)c2ccc(O)cc2)c[nH]1`, the relative growth is 0.0389 (active).

In the case of `CNC1C(O)C(NC)C2OC3(O)C(=O)CC(C)OC3OC2C1O.Cl.Cl` (configuration not stated), the relative growth was 0.048 (active).

For `NCCONC(=O)[C@@H]1CC[C@@H]2CN1C(=O)N2OS(=O)(=O)O`, the relative growth is 0.0923 (active).

For the molecule `CN(C)CC(=O)N[C@@H]1C=C[C@H](CC(=O)NCCN2CCCCC2)O[C@@H]1CO`, the relative growth was 0.999.

`O=C(O)[C@H]1O[C@@H](Oc2c(-c3ccc(O)cc3)oc3cc(O)cc(O)c3c2=O)[C@H](O)[C@@H](O)[C@@H]1O`: the relative growth is 1.01.

Consider `O=C(C[C@@H]1CC[C@@H]2[C@H](COC[C@@H](O)CN2S(=O)(=O)c2cccc(Cl)c2)O1)N1CCOCC1`, for which the relative growth is 1.01.

On to `COc1ccccc1C#Cc1cnc2c(c1)C(=O)N([C@@H](C)CO)C[C@@H](C)[C@@H](CN(C)C(=O)c1ccc3c(c1)OCO3)O2`, for which the relative growth was 1.03.

For the molecule `Cc1ccc(-c2ccc3c(c2)O[C@@H](CN(C)Cc2cncnc2)[C@H](C)CN([C@H](C)CO)S3(=O)=O)cc1`, the relative growth was 1.01.

For the molecule `CNC1C(OC2OC(CO)C(N)C(O)C2O)OC2CC(N)C(OC3C(N)CC(N)C(O)C3O)OC2C1O.O=S(=O)(O)O` (configuration not stated), the relative growth is 1.2.

For the origin of these results see the supplement of paper PMC9446081.
